Compound activity from PubChem BioAssay.
Shiga toxin inh: inhibitors of Shiga toxin in Vero cells | Vero cells, Shiga toxin protein synthesis inhibition reporter | inhibition, % at 38.7 µM | hit rate 9.2% among 290,000 | AID 2315; in the data active = inhibition mostly above about 28%, no sharp cut-off; inactive = mostly below about 43%; also: 0% is about no effect
AMA1-RON2 inh: disrupts binding of P. falciparum AMA1 to RON2 | Potency, µM (titrated, usually from 58.2 µM), for inactives: top-dose activity change, negative = inhibition, hits mostly inhibitors | AlphaScreen AMA1-biotinylated RON2 peptide binding | hit rate 0.2% among 360,000 | AID 720542;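 also: potency is read from the fitted curve at half-maximal effect; 0% = vehicle wells and -100% = peptide control; nearly all actives have a fitted effect of over 45% in size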
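AMA1 (3D7) with his tag at 25 nM final met compounds first, then biotinylated RON2 peptide at 25 nM; detection used donor plus acceptor beads, 10 µg/mL apiece, read by AlphaScreen after 30 min at room temperature.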
Pf growth 96h: P. falciparum growth inhibition at 96 hour, primary screen for plastid delayed-death inhibitors | P. falciparum luciferase reporter growth, 96 h | Potency, µM (highest dose often 28.7 µM), for inactives: at the highest dose activity change, negative = inhibition, hits mostly inhibitors | hit rate 6.9% among 320,000 | AID 504834; also: potency is read from the fitted curve at half-maximal effect; % is scaled to controls: 0 for no effect and ±100 for the full control effect
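Two-generation exposure (96 h) targets delayed-death phenotype. Reporter parasites carrying integrated firefly luciferase, in red cells at 2% hematocrit and 0.05% parasitemia final, kept at 37 C, 5% CO2; luminescence loss indicates inhibition.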
SARS PLpro yeast: blocks SARS-CoV papain-like protease in a yeast assay; Potency, µM (doses to about 32.9 µM), inactives show at the top dose activity, positive = growth rescue, most hits filed as activators; hit rate 0.19% among 330,000; S. cerevisiae expressing SARS-CoV PLpro, growth rescue; calls by dose curve; also: potency is read from the fitted curve at half-maximal effect; 0% is about no effect; nearly all actives have a fitted effect of over 55% in size
CHX counter: counter-screen hit for Shiga toxin inhibitors, cycloheximide; AID 2314; hit rate 12% among 300,000; cell reporter, cycloheximide protein synthesis inhibition counterscreen; max response, %; in the data active = max response mostly above about 13%, no sharp cut-off; inactive = mostly below about 14%; also: read at 38.3 µM for the half of the compounds with a filed dose; 0% is about no effect
Pf growth 48h: P. falciparum growth inhibition at 48 hours (one generation); hit rate 5.9% among 310,000; P. falciparum luciferase growth in erythrocytes, 48 h; Potency, µM (titrated, usually from 28.7 µM), without a hit: at the top dose activity change, negative = inhibition, hits mostly inhibitors; also: potency is read from the fitted curve at half-maximal effect; % is scaled to controls: 0 for no effect and ±100 for the full control effect
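Cell-based growth assay: transgenic P. falciparum expressing firefly luciferase, cultured in red cells within RPMI 1640 containing 0.5% w/v Albumax, 24 mM bicarbonate and gentamycin. A drop in luciferase activity indicates inhibition.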
* hit, by the source's call; ? = inconclusive; nt = no result given; [ ] = remark or other dose. In the library only some 19% were active in any assay of this set; here they are far more common. Unless noted, calls follow the shape of the dose curve; as a rule, active = well fitted curve in the direction sought with a large enough effect; inconclusive = small, poorly fitted or top-dose-only effect, or another doubt; inactive = no such curve, though single readings can be large; an effect the other way counts as inactive or inconclusive.

SMILES	Shiga toxin inh	AMA1-RON2 inh	Pf growth 96h	SARS PLpro yeast	CHX counter	Pf growth 48h
O=C1c2ccccc2C(=O)N1CCOc1cccc(Br)c1	51.7*	19.6%	42.0%	-3.9%	28.1*	32.5%
CCNc1nc(SCC(N)=O)nc2sc3c(c12)CCN(C)C3	-3.8	-11.4%	1.04µM*	0.0%	2.2	?
COc1ccc(/C=C/C(=O)N(C)CC(=O)Nc2cccc(F)c2)cc1S(=O)(=O)N1CCCCC1	nt	-16.4%	0.0%	-6.7%	nt	?
COc1cc(C(CC(=O)N2CCOCC2)c2c(OC)cc(OC)c3c(-c4ccccc4)cc(=O)oc23)cc(OC)c1OC (stereo not drawn)	4.7	nt	nt	nt	14.8	nt
COc1ccc(CN(C)C(=O)c2cccc(Oc3ccccc3)c2)c(OC)c1OC	2.5	-3.3%	-2.4%	-10.2%	-4.8	-14.7%
N#CCSCC(=O)Nc1ccccc1	28.4	4.3%	151.3%	8.6%	20.1*	26.2%
Cc1nc(NC(=O)CN2CCCCC2)sc1C(=O)N(C)C	15.2	6.5%	-16.5%	1.0%	-0.4	0.0%
COc1ccccc1C(CNC(=O)C1CCN(C(=O)Nc2ccccc2)CC1)N1CCCC1 (stereo not drawn)	nt	10.4%	?	2.7%	nt	?
CCOc1cc(S(=O)(=O)NCc2ccccc2)ccc1Br	-3.7	0.0%	32.7%	0.1%	1.2	18.3%
Cc1cccc(NC(NC(=O)Cc2ccccc2)C(Cl)(Cl)Cl)c1 (stereo not drawn)	-9.5	-0.6%[2.32 µM]	?	29.6%	-3.1	?
COc1ccc(-c2noc(C3CCCN(C(=O)c4ccc(C)cc4)C3)n2)cc1 (stereo not drawn)	10.9	-22.8%	-17.5%	1.8%	15.5	114.4%
CCn1c(SCC(=O)c2cc(C)ccc2C)nc2cc(S(=O)(=O)N3CCOCC3)ccc21	2.1	-7.7%	7.38µM*	16.0%	1.4	?
CCCCOc1ccc(C(=O)NC)cc1	19.6	-7.6%	nt	0.4%	21.1	-11.7%
O=C1CCNc2ccc(-c3ccccc3)cc21	74.8*	8.7%	-5.9%	-32.4%	37.5*	59.9%
CC(=O)N(C(C)=O)n1c(C)nc2sc3c(c2c1=O)CCCC3	-15.4	-8.5%	-22.6%	-1.3%	-7.2	-2.0%
c1cncc(-c2nc(NCc3ccco3)c3ccccc3n2)c1	-7.1	7.0%	34.5%	?	13.8	11.7µM*
O=C(COC(=O)c1cnccn1)Nc1cc(S(=O)(=O)N2CCOCC2)ccc1Cl	nt	15.3%	nt	15.5%	nt	nt
COCCNC(=O)C1CCC(=O)N1S(=O)(=O)c1ccc(C)cc1 (stereo not drawn)	7.3	-9.9%	?	-4.5%	0.6	-8.5%
CCOC(=O)CC(NC(=O)Cn1nnc(-c2ccccc2)n1)c1ccc(OC)cc1 (stereo not drawn)	12.8	9.7%	-2.3%	-0.5%	24.7*	-7.1%
Cc1cccc(NC(=O)NNC(=O)CCc2ccccc2)c1	-4.2	109.8%	?	0.9%	-0.4	26.9%
Cc1cc(NC(=O)CN2CCC(C)CC2)no1	-11.4	3.1%	4.9%	2.1%	0.6	27.5%
COC(=O)c1ccccc1NC(=O)Cn1nc2n(C)c3ccccc3n2c(=O)c1=O	4.0	nt	4.2%	-7.9%	7.0	-6.8%
Cc1ccc(/C=N/NC(=O)c2nn(C)cc2Cl)cc1	46.5*	9.7%	122.2%	-4.4%	34.0*	197.1%
COc1ccc(Nc2nc(N)nc(CCl)n2)cc1	77.6*	44.0%	-87.3%	0.4%	66.8*	-31.3%
COc1cccc(CN(C)Cc2cc(=O)oc3c(C)c(C)ccc23)c1	3.0	23.7%	13.7%	-1.1%	16.4*	6.2%
SMILES	Shiga toxin inh	AMA1-RON2 inh	Pf growth 96h	SARS PLpro yeast	CHX counter	Pf growth 48h
CC(C)C(=O)NNC(=O)c1c(O)c2ccccc2[nH]c1=O	2.6	18.0%	?	2.9%	-2.4	11.7µM*
Cc1cc(C)c(NC(=O)C2CCCN2C)c(C)c1 (stereo not drawn)	-20.9	17.7%	8.28µM*	4.9%	-4.9	38.7%
C/C(=N\NC(=O)c1cccc(S(=O)(=O)N2CCOCC2)c1)c1ccc(OCC(=O)N(C)C)cc1	nt	28.3%	-14.0%	-4.9%	nt	-8.9%
CCOc1ccc(/C=N/N2C(=O)C(CC(=O)Nc3ccc(F)cc3F)SC2=NC)cc1OC (stereo not drawn)	-18.0	7.3%	11.7µM*	15.3%	-2.0	11.7µM*
COc1ccc(/C(N)=N/OC(=O)C2CCCCC2)cc1OC	78.2*	14.8%	26.4%	-6.0%	50.2*	39.3%
COc1ccc(CNC(=O)C[C@H]2C[C@H](C(=O)N3CCCCC3)[C@@]3(C)c4[nH]c5cc(CCC(=O)N(C)C)ccc5c4CCN3C2=O)cc1OC	nt	-3.5%	nt	18.9%	nt	nt
O=C(Nc1ccc(S(=O)(=O)NC2=NCCCCC2)cc1)c1cccc(S(=O)(=O)N2CCOCC2)c1	nt	1.3%	nt	5.6%	nt	nt
COc1ccc(C(=O)C2CCN(C(=O)c3ccc(C)cc3)CC2)cc1	-17.8	1.6%	?	-11.2%	-0.9	0.1%
COc1ccccc1OCCn1c(=O)n(C)c2ccccc21	27.6*	2.2%	15.5%	0.0%	20.8*	22.4%
COc1ccc(/C(N)=N/OC(=O)C2CCCCC2)cc1	136.3*	-5.3%	199.7%	-0.4%	42.8*	186.4%
COc1ccc(CNC[C@H]2O[C@@H](n3ccc(=O)[nH]c3=O)[C@H](O)[C@@H]2O)cc1	nt	6.9%	nt	nt	nt	nt
CC1=C(C(=O)Nc2ccccn2)C(c2ccc(Br)cc2)n2ncnc2N1 (stereo not drawn)	23.9	1.5%	-16.8%	-4.1%	22.0	37.8%
COc1cccc(C(=O)Nc2nc3c(s2)CN(C)CC3)c1	175.8*	-0.1%	127.7%	9.4%	20.6	142.2%
O=C(CC1C(=O)NCCN1CC1CCCCC1)NCc1cc(F)ccc1F (stereo not drawn)	-3.5	16.9%	-15.8%	-2.6%	-2.6	-26.6%
O=C(/C=C\NCC(=O)c1ccccc1)c1ccc(F)cc1	28.4	-10.2%	50.3%	2.0%	28.3*	45.4%
O=C(CCCCC(=O)OCC1CCCO1)OCC1CCCO1 (stereo not drawn)	nt	-6.6%	nt	nt	nt	nt
CCC(C)C(NC(=O)C1CCC(C)CC1)C(=O)NCc1ccccn1 (stereo not drawn)	-6.5	-0.8%	37.7%	-2.2%	7.7	nt
O=C(c1ccc(-c2nnc(Nc3cccc(Cl)c3)c3ccccc23)cc1)N1C[C@H]2C[C@H](C1)c1cccc(=O)n1C2	-20.2	-20.6%	6.57µM*	7.2%	1.3	13.1µM*
O=C(CSc1ccc(-c2ccco2)nn1)Nc1ccc(F)cc1F	32.6	-3.1%	-3.2%	14.9%	0.5	1.3%
O=C(N[C@@H]1c2ccccc2CC[C@@H]1OCc1ccccc1)c1ccc(C(F)(F)F)cc1	nt	1.2%	nt	13.0%	nt	nt
COc1ccccc1NC(=O)COc1ccc(Br)cc1CNC1CCCC1	-9.2	2.1%	7.2%	0.8%	-1.7	11.7µM*
CCOc1ccc2oc(C(=O)NCc3ccccc3CN3CCCC3)c(C)c2c1	nt	-4.6%	9.28µM*	1.9%	nt	9.28µM*
O=C(Nc1ccc(S(=O)(=O)N2CCOCC2)cc1)C1CCCCC1	-10.7	-2.4%	nt	1.4%	-2.1	-15.6%
CN1CCN(C(=O)c2ccc3c(Cl)c4c(nc3c2)CCCC4)CC1	28.4	-5.2%	13.1µM*	0.6%	15.2	-29.9%
CCOC(=O)c1oc2ccccc2c1CN1CCN(C)CC1	-2.2	6.0%	13.1µM*	-24.8%	-5.3	16.1%
